# Source: PubChem
# Only some compounds are listed: those with a hit (about 5.1% of all), similar ones and a draw of the others.
# CRFBP-R2 agonist: agonists of human CRF-binding protein/CRF-R2 receptor complex; HEK293 CRF-R2/CRF-BP, calcium dye fluorescence (FLIPR); percent of saturating CRF peptide response; activation, % at 13.2 µM; 350,000 compounds, 0.46% hits; AID 588473;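 active = activation of at least 50%, plus an integration ratio under a set limit after plate pattern correction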;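 note: plate controls were neutral control wells without compound for no effect and CRF at EC100 for full effect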
# MPTP block: permeability transition pore inhibition. isolated mouse mitochondria, Ca2+ swelling absorbance, 30 min. inhibition, % at 10 µM. 360,000 compounds, 1.4% hits;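 active = inhibition of 50% or more, scaled per plate between neutral and stimulator controls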;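 note: 0% = DMSO wells given calcium and 100% = 1 mM EGTA wells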
# TMEM16A inh: inhibitors of mouse TMEM16A calcium-activated chloride channel; Q8BHY3; HEK293 TMEM16A/YFP iodide influx fluorescence, ionomycin; 310,000 compounds, 1.2% hits; normalized B-score (activity score, 25-100; higher = stronger inhibition) at 10 µM; AID 588511;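 active = ratio plate-corrected score three or more library SD toward inhibition, starting fluorescence score within five deviations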;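 note: score derived from kinetic fluorescence span divided by baseline fluorescence per well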
# ANO1 activ: activates or potentiates the mouse TMEM16A chloride channel; Q8BHY3; HEK293 TMEM16A/YFP-H148Q/I152L, iodide quench fluorescence; hits give low values; B-score at 10 µM; 340,000 compounds, 0.3% hits; AID 623877;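 active = fluorescence-ratio B-score plate-corrected deviation score at least 3 library SD below zero, with starting fluorescence score within 5 deviations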;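 note: channel opened by trigger with iodide after compound preincubation; score built on the fluorescence ratio of max minus min over baseline; more negative score means more quench and so TMEM16A activation or potentiation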
# GRIN3A LBD mod: modulators (binders) of human NR3A ligand-binding domain | AID 1259313 | 340,000 compounds, 2.5% hits | Tm shift relative to glycine control, % at 25 µM | NR3A LBD differential scanning fluorimetry, Tm shift; 0% = protein alone, 100% = glycine-bound protein;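 active = melting temperature shift of at least 10% of the positive control shift, at one fixed dose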
# CRFBP-R2 block: blocks CRF-induced signaling of the CRF-BP/CRF-R2 complex | HEK293 CRF-R2/CRF-BP, CRF-induced calcium fluorescence | inhibition, % at 11.8 µM | 350,000 compounds, 0.59% hits;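 active = inhibition of the ligand-induced calcium signal above about 50% at the single tested concentration, limit read from the data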
# An asterisk follows results filed as active; i = inactive; · = not tested or not shown.
SMILES,CRFBP-R2 agonist,MPTP block,TMEM16A inh,ANO1 activ,GRIN3A LBD mod,CRFBP-R2 block
COc1cc(/C=C2\SC(=S)N(NC(=O)c3ccccc3O)C2=O)ccc1O,28,14,i,i,11*,-38
OC(CN1c2ccccc2Sc2ccccc21)Cn1nnc2ccccc21 (configuration not stated),0,7,100*,i,-4,-20
CCOC(=O)c1cnc(SCC(=O)Nc2cc(C(F)(F)F)ccc2N2CCOCC2)nc1N,1,-1,i,-7.1*,1,8
CC(C)(C)c1ccc(C(=O)N2CCC2(C)C(=O)NS(=O)(=O)c2ccc(C#N)cc2)cc1 (configuration not stated),·,0,·,·,·,·
Cc1ccc([C@H]2C(C(=O)O)=CC[C@@H](c3ccc(Cl)c(Cl)c3)N2S(=O)(=O)c2ccc(C)cc2)cc1,3,0,·,·,-7,44
O=C(NCc1csc(-c2cccs2)n1)Nc1ccc(F)cc1F,-2,6,i,i,0,-15
CCC(CC)NC(=O)CN1CCN(S(=O)(=O)c2cccs2)CC1,-1,-2,·,i,3,6
O=C1c2ccccc2OC2(C=Cc3ccccc3O2)N1Cc1ccccc1 (configuration not stated),-1,-5,i,i,0,56*
O=C(/C=C/c1cccc([N+](=O)[O-])c1)c1cccs1,-1,2,i,i,0,15
CCCCC(=O)Nc1c(C)cc(C)cc1Cl,5,1,i,i,14*,11
Cc1cc(Nc2ncc(Cl)cc2Cl)n(-c2ccccc2)n1,-2,3,i,i,11*,5
COc1ccc(NC(=O)c2cnc(SC)nc2)cc1,-1,0,i,i,-1,-1
Cc1ccc(Nc2nc(NCCCN3CCOCC3)nc(N)c2[N+](=O)[O-])cc1,0,-1,i,i,-8,-14
O=C(Nc1ccccc1)c1sccc1Oc1ccc([N+](=O)[O-])cc1F,-1,1,i,i,-1,64*
c1ccc(CCNc2nc3ccccc3n3nnnc23)cc1,82*,0,i,i,0,-133
Cc1noc(C)c1S(=O)(=O)N(C)C[C@H]1OCCCC[C@H](C)Oc2ccc(NC(=O)CCCN(C)C)cc2C(=O)N([C@H](C)CO)C[C@@H]1C,2,0,·,·,·,-4
O=C1N(c2ccccc2C(F)(F)F)O[C@]1(c1ccccc1)C1CCCC1,0,0,·,i,-1,4
Fc1cccc(NC(=S)NCc2cccnc2)c1,-2,1,i,i,-1,23
COC(=O)c1sc(NC(=O)/C=C/c2ccccc2Cl)nc1C,0,2,i,i,19*,2
Cc1ccc(NC(=S)NCc2ccc3[nH]c4c(c3c2)CCCC4)cc1,3,3,i,i,11*,-17
CSC1=NCCN1C(=O)Cc1ccc(Cl)cc1,0,-1,i,i,1,50*
O=C(O)c1cc(O)c2c(c1)C(=O)c1cc(O)cc(O)c1C2=O,0,3,i,-16*,-2,8
CCC(c1nnc(SCC(=O)Nc2cc(S(C)(=O)=O)ccc2Cl)n1Cc1ccccc1)N(C)C (configuration not stated),2,1,i,i,-1,9
Cc1ccc(C)c(N2N=C(C(=O)Nc3cccc(S(=O)(=O)N4CCCCC4)c3)CCC2=O)c1,2,0,·,i,0,-5
COC(=O)[C@]12CCCCC=C1N(Cc1ccco1)C(=O)[C@H](CC(=O)NCc1ccc(OC)c(OC)c1)C2,·,0,·,·,·,·
O=C(c1ccccc1)N(c1ccccc1)c1ccccc1O,-5,0,·,i,-1,14
O=C(Nc1cccnc1)c1ccc(N2CCOCC2)c([N+](=O)[O-])c1,0,0,i,i,1,-1
Fc1ccc(C2c3cccn3CCN2C(=S)Nc2cccc(F)c2)cc1 (configuration not stated),6,15,i,i,4,53*
